D1 antag = blocks dopamine activation of the human D1 receptor; P21728; HEK293 TREx D1 cells, calcium flux, dopamine EC80; stronger effect = lower value; activity change, negative = inhibition, % at 10 µM; 360,000 compounds, 3.2% hits; AID 504652; in the data active = activity change below about -30%; note: % is set by controls: 0 for no effect and ±100 for the full control effect
Target sequence (P21728 whole entry, looked up): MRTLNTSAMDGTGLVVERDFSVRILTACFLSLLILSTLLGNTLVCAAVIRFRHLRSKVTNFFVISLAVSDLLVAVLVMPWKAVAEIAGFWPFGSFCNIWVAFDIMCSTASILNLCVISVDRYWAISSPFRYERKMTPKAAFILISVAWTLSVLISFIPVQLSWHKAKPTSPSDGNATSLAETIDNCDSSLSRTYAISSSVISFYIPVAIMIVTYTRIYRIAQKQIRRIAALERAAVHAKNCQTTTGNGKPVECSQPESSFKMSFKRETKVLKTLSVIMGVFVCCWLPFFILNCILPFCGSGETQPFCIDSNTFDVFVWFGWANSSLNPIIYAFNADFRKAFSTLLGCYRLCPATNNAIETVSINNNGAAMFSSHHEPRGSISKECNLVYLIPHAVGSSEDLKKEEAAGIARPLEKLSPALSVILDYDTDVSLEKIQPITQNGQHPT
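Using tetracycline-induced force-coupled D1 Hek293 cells and a calcium dye, signals were followed for 180 s after compound, then for 180 s after EC80 dopamine, to detect inhibitors.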
D1 ag = activates the human D1 dopamine receptor | P21728 | HEK293 T-REx D1 cells, calcium flux, agonist mode | activation, % at 2 µM | 360,000 compounds, 1% hits | AID 504660; in the data active = activation above about 30%; note: 0% is about no effect
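Tetracycline-induced HEK293 TREx D1 cells, force-coupled to calcium signalling, were dye-loaded with a no-wash calcium kit. Compound was pin-added after a 10 s baseline. Fluorescence was read kinetically at 1 cycle/s for 180 s, with calcium rises flagged as agonism.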
DRD3 antagonist = antagonists of human D3 dopamine receptor. max response, negative = inhibition, %. 360,000 compounds, 2.5% hits. AID 652054. D3R cells, DiscoveRx beta-arrestin luminescence, antagonist mode; stronger effect = lower value; in the data active = max response below about -50%; inconclusive = no clear call, values can overlap the other calls; note: % is set by controls: 0 for no effect and ±100 for the full control effect
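Cells plated overnight at 1500 cells/well, then exposed to library compounds with dopamine controls for 90 minutes at 37 degrees C. DiscoveRx reagent added for 30–60 minutes at room temperature; luminescence read, quantitative HTS format.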
D3 ag = agonists of human D3 dopamine receptor | P35462 | D3R DiscoveRx beta-arrestin cells, luminescence, 90 min | max activation, % | 410,000 compounds, 0.58% hits | AID 652048; in the data active = max activation above about 30%; note: 0% is about no effect
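Cells at 1500/well, incubated overnight, then treated with pinned compounds (dopamine as control) for 90 min at 37 degrees C. DiscoveRx reagent added for 30 - 60 minutes at room temperature; luminescence read.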
D1 potentiator = human D1 dopamine receptor positive modulation; P21728; HEK293 TREx D1 cells, calcium flux, dopamine EC20 potentiation; potentiation, % at 10 µM; 360,000 compounds, 0.036% hits; AID 504651; in the data active = potentiation above about 30%; note: 0% is about no effect
* = called active by the depositor; ? = inconclusive; . = not tested or not shown; ! = repeats disagree. Most compounds without a hit are left out; they make up all but 6% or so of the library.

SMILES | D1 antag | D1 ag | DRD3 antagonist | D3 ag | D1 potentiator
CC(=O)N1c2ccccc2C(=O)C1N1CCN(c2cc(Cl)ccc2C)CC1 (configuration not stated) | 2 | 7 | . | -1 | -7
O=C(NCCc1cccs1)C1CC(c2cccc(F)c2)=NO1 (configuration not stated) | -7 | 40* | 2 | 7 | -6
CCOc1ccc(C2=C/C(=C/c3cccnc3)C(=O)O2)cc1 | -14 | 65* | -4 | -3 | -2
CCc1ccc2nc(N(CCN(CC)CC)C(=O)c3cccs3)sc2c1 | -3 | 8 | . | -19 | -4
Cc1cc(C)nc(/N=C(\N)Nc2ccc(OCCC(C)C)cc2)n1 | -45* | 86* | 12 | 5 | -6
CCN1C(=O)c2ccccc2C1Nc1ccc(OCCN2CCCCC2)cc1 (configuration not stated) | . | . | . | -21 | .
COc1ccc(C(=O)NC(C)CCc2ccccc2)c(O)c1 (configuration not stated) | -48* | 16 | -18 | 5 | -6
CCCCOc1ccc(CNC(=O)c2cnc3sc(N4CCC(C)CC4)nn3c2=O)cc1 | 2 | 4 | . | -4 | 0
C[C@H]1C[C@@H]2[C@H]([C@@H](O)C[C@@]3(C)[C@H]2CC[C@]3(O)C(=O)COC(=O)CCC(=O)O)[C@@]2(C)C=CC(=O)C=C12 | . | . | . | 2 | .
CCc1ccc(NC(=O)C2CCCN2S(=O)(=O)c2ccc3c(c2)CCCC(=O)N3)cc1 (configuration not stated) | -24 | 3 | . | 1 | -3
COc1ccc(C2(CNC(=O)CCC(=O)O)CCCC2)cc1OC | -9 | 2 | -51* | 0 | -1
CCC(CC)C(=O)N1CCc2cc(OC)c(OC)cc2C1COc1ccc(C(=O)OC)cc1 (configuration not stated) | 10 | 2 | . | 2 | -1
CCOc1ccc(NC(=O)Cn2cc(C(=O)c3ccco3)c3ccccc32)cc1 | -5 | 3 | -25 | 10 | -6
COC(=O)N/N=C/c1cccc([N+](=O)[O-])c1 | 9 | 1 | -27 | -11 | 2
Cc1ccc(OCC(=O)N(C)CC(=O)N(CC(C)C)c2c(N)n(CC(C)C)c(=O)[nH]c2=O)c(C)c1 | -31* | 1 | 13 | 5 | -3
Fc1ccc(-c2ccc(Nc3cccc(F)c3)nn2)cc1 | -34* | 2 | 16 | 0 | -10
Cc1ccc(C(=O)c2oc3ccccc3c2NC(=O)c2cc(=O)c3cc(C)ccc3o2)cc1 | -6 | 1 | . | -16 | 1
COc1ccc(CNC(=O)c2cc3cccc4c3n2CC(C)S4)cc1OC (configuration not stated) | 2 | 0 | . | 5 | 0
CCOc1ccc(-n2nc(CO)c(C(=O)NCc3cccs3)n2)cc1 | 9 | 1 | . | 6 | 0
CCOc1ccc(Nc2sc(C(=O)c3ccc(F)cc3)c(N)c2S(=O)(=O)c2ccc(C)cc2)cc1 | -41* | 48* | . | -5 | 0
Cc1ccc(C)c(Cn2c(=O)cc(C)c3c(C)nn(C)c32)c1 | -9 | 11 | . | 13 | -4
O=C(O)c1ccc(-c2ccc(/C=N/Nc3ccc([N+](=O)[O-])cc3)o2)cc1 | 5 | 151* | ? | -6 | 0
COC(=O)Cc1cc(=O)[nH]c(/N=C(\N)Nc2ccc(C)cc2C)n1 | -32* | 5 | 8 | 1 | -9
COc1cccc(-n2c(=O)c3c(C)c(C(=O)N(C)C)sc3n(CC(=O)Nc3ccc(C)cc3Cl)c2=O)c1 | 1 | 2 | . | -4 | 0
C=CCc1ccccc1OCC(O)CN1CCN(CCN2C(=O)c3cccc4cccc(c34)C2=O)CC1 (configuration not stated) | -69* | 6 | -4 | -34 | -8
SMILES | D1 antag | D1 ag | DRD3 antagonist | D3 ag | D1 potentiator
Cc1ccc(NC(=O)Cc2coc3ccc(C(C)C)cc23)cc1Cl | -2 | 38* | . | 3 | 0
NCCOc1ccc(C2CCCCC2)cc1 | 32 | 32* | 1 | -10 | 6
CC(NC(=O)c1ccc2c(c1)N(Cc1cccc(F)c1)C(=O)c1ccccc1S2)c1ccccc1 (configuration not stated) | 7 | 4 | . | 1 | -4
COc1cccc(C(c2nnnn2C(C)(C)C)N2CCN(C/C=C/c3ccccc3)CC2)c1OC (configuration not stated) | . | . | -102* | -21 | .
Cc1cnc(C)c(N2CCN(Cc3nc(-c4cccc(F)c4F)oc3C)CC2)n1 | 5 | 3 | -22 | -10 | -3
COc1cc2c(cc1OC)CN(C(=O)c1cccc(S(=O)(=O)N3CCc4ccccc43)c1)CC2 | -34* | 5 | 4 | 1 | -4
Cc1ccc(Nc2nc(N)nc(CSc3nccn3C)n2)c(C)c1 | -33* | -1 | -20 | -3 | -2
COc1ccc(CNCc2cccc3ccccc23)cc1 | 15 | 14 | -60* | -8 | -4
Cc1cc(C)c(S(=O)(=O)c2cccc(Cl)c2)c(Cl)n1 | -2 | 3 | -12 | -1 | -2
Cc1ccc(Cc2c(C)nn(-c3nc(C)c(C(=O)N4CCCCC4C)s3)c2C)cc1 (configuration not stated) | 2 | 1 | . | -3 | 1
Nc1cc(=O)[nH]c2nnc(SCC(=O)Nc3cccc4ccccc34)n12 | -45* | 0 | 3 | 7 | 3
Cc1ccc2c(c1)N(C(=O)N1CCC(C(=O)NC3CCCCCC3)CC1)CCO2 | -2 | -2 | . | -8 | -1
COc1cccc(NC(=O)c2nnn(Cc3cccc(C(F)(F)F)c3)c2N)c1 | -7 | 63* | . | -11 | -4
Cc1cc(C)cc(OCC(=O)N2N=C(C(F)(F)F)CC2(O)C(C)(C)C)c1 (configuration not stated) | -12 | 34* | 12 | 1 | -6
